From PubChem
CF NFkB inh – cystic fibrosis NF-kB activation inhibition. AID 588850. actives 0.86% (n = 360,000). KKLEB NF-kB-GFP reporter, PAF-induced, GFP fluorescence overnight. inhibition, % at 5 µM;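 active = at least 50% inhibition at 5 µM, scaled per plate between neutral and stimulator controls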;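 also: PAF is a Pseudomonas aeruginosa culture filtrate used as stimulus; plate controls were PAF-stimulated DMSO wells for no effect and unstimulated DMSO wells for full effect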
TWEAK-Fn14 inh – TWEAK-Fn14 signaling inhibition; AID 1159606; actives 2% (n = 360,000); TWEAK-stimulated Fn14 reporter cells, luciferase luminescence, 8 h; inhibition, % at 10 µM; in the data active = inhibition above about 50%
TROY signal inh – blocks TROY-dependent signaling in reporter cells; Q293 LMP1-TROYcd NF-kB luciferase reporter, 4 h; inhibition, % at 10 µM; actives 0.98% (n = 360,000);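 active = compounds whose plate-normalised and pattern-corrected inhibition of the luciferase reporter signal at the single screening dose is 50% or more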
Peg3 prom inh – Peg3 promoter activity inhibition | HeLa PEG-Prom luciferase reporter, luminescence, overnight | inhibition, % at 20 µM | actives 1.7% (n = 360,000) | AID 588405;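 active = inhibition of at least 50% at 20 µM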
HIF-2a block – blocks HIF-2a reporter activity. 786-0 RCC cells HIF-2a reporter, luciferase luminescence, overnight. inhibition, % at 18.8 µM. actives 0.72% (n = 360,000). AID 624352;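 active = inhibition of the luminescence signal of 40% or more relative to plate controls, in a single-dose primary screen at 18.75 µM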
KKLEB cytotox – CF airway cell cytotoxicity counter-screen | activity change (cytotoxicity), % at 5 µM | AID 602141 | actives 0.36% (n = 360,000) | KKLEB CF airway cells viability, ATPlite luminescence, overnight; active compounds read low; cells stimulated with P. aeruginosa culture filtrate;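 active = corrected activity change at or below -50% at 5 µM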
* marks the source's active call; other numbers are inactive results; / = no result given; ! = not confirmed by another sample. This is a sample that favours compounds with a hit; in the whole collection about 4% have one here.

SMILES	CF NFkB inh	TWEAK-Fn14 inh	TROY signal inh	Peg3 prom inh	HIF-2a block	KKLEB cytotox
CCn1c(SCC#N)nc2c(c1=O)C1(CCCC1)Cc1ccccc1-2	2	6	18	17	26	-20
Cc1ccccc1CN(C)CCS(=O)(=O)c1cc(Cl)ccc1Cl	26	65*	3	11	24	-21
S=C(NCc1ccccc1)Nc1cccc2cnccc12	11	77*	42	30	13	1
COc1ccc2nc3c(cc2c1)c(NC(=O)c1cccs1)nn3CC(C)C	-5	51*	4	25	-108	2
CCc1cc(-c2nnn(CCC3COCCO3)c2CC)ccc1-c1cn(Cc2ccccc2)nn1 (centres undefined)	8	30	10	-28	-64	8
Cc1cccc(-n2ncc3c(N(CCO)CCO)ncnc32)c1	-10	88*	-64	-215	-215	-7
CCOC(=O)C1=C(N)Oc2cc(C)[nH]c(=O)c2C1c1ccncc1 (centres undefined)	-1	76*	/	17	26	4
COc1cc2nc(NC(=O)c3ccccc3)sc(=O)c2cc1OC	16	72*	7	19	-32	-18
COc1cccc2cc(S(=O)(=O)c3ccccc3)c(=Nc3ccc4c(c3)OCCO4)oc12	18	78*	17	3	13	-11
CC1=CC(=O)C(Sc2ccc(C)cc2)=CC1=O	80*	25	-41	60*	10	-36
CN(C)c1ccc(/C=C2\Oc3ccc(C#Cc4cccc(N)c4)cc3C2=O)cc1	-36	-76	-63	-107	-186	5
O=C(N/N=C/c1cccnc1)c1ccccc1Cl	-14	-17	-58	-103	-119	-4
OC(c1cccnc1)c1nc(-c2cccc(F)c2)cs1 (centres undefined)	-23	-3	4	-11	-21	14
CCn1c(Cc2ccccc2)nnc1SCC(=O)N1CCCC1=O	-25	12	-15	8	6	25
Cn1cc(CN2CCC(C(=O)NC(c3ccc(-c4ccccc4)cc3)c3cnccn3)CC2)c2ccccc21 (centres undefined)	38	-22	7	107*	-30	-28
O=C(Nc1cccc(C(F)(F)F)c1)Nc1ccc2nc([C@@H]3O[C@H](CO)[C@@H](O)[C@H](O)[C@H]3O)[nH]c2c1	-5	-17	7	-23	-3	-2
CN(C)c1ccc(CC(=O)N2CCCC(c3cc(C(=O)Nc4ccccc4)no3)C2)cc1 (centres undefined)	-6	71*	76*	-111	-116	-6
Cc1ccc(-c2cc(C(=O)N3CC(C)OC(C)C3)c3ccccc3n2)o1 (centres undefined)	3	6	-6	-40	-30	-7
Cn1cc(CN2CCCC(C(=O)Nc3cccc(-c4cc5ccccc5[nH]4)c3)C2)cn1 (centres undefined)	-7	8	-18	56*	2	-6
O=C(Nc1cccc(Cl)c1N1CCCCC1)c1ccc(N2CCOCC2)c([N+](=O)[O-])c1	65*	-13	-5	19	11	-68*
O=C(NCc1ccccc1)C(c1ccccc1F)n1c(=O)c(-c2ccco2)nc2ccccc21 (centres undefined)	/	/	/	/	-1	/
CCOC(=O)N1CCN(C(=O)CSCC(=O)Nc2nc(-c3ccc(OC)cc3)cs2)CC1	3	7	14	-54	-91	-21
CCN(CC)CCN(C(=O)c1ccc2c(c1)CCCC2)c1nc2c(C)cccc2s1	26	-7	4	12	11	-14
CC(=O)c1ccc(-n2c(C)ccc2-c2ccccc2)cc1	14	82*	37	-53	-130	4
CCCCC(CC)CO (centres undefined)	18	3	10	110*	8	8
SMILES	CF NFkB inh	TWEAK-Fn14 inh	TROY signal inh	Peg3 prom inh	HIF-2a block	KKLEB cytotox
O=C(NCc1ccccc1F)c1ccc2c(c1)OCO2	-3	34	4	-36	-23	12
Cc1ccc(S(=O)(=O)N(CCCO)CC(O)CON=C2c3ccccc3-c3ccccc32)cc1 (centres undefined)	17	56*	33	52*	-15	-9
Cc1cc(C)nc(CCNC(=O)c2cc(COc3ccccc3)on2)n1	21	-8	-35	-79	-123	-2
CCC(C)(C)NC(=O)C(c1ccc(OC)cc1)N(C(=O)CCC(=O)Nc1cc(C)on1)c1ccccc1F (centres undefined)	-3	1	3	10	17	11
C[C@H]1CN([C@@H](C)CO)C(=O)c2cc(C#CCC3CCCC3)cnc2O[C@@H]1CN(C)C(=O)CC1CC1	-6	-2	1	-4	-20	0
CC(=O)Nc1ccc2cnn(C(C)=O)c2c1	-31	-18	-13	-10	-18	4
COc1ccccc1N1CCN(C(=S)Nc2ccc3nc(N4CCOCC4)cc(C)c3c2)CC1	20	52*	37	-8	-13	-17
O=C(CSc1nnc(-c2ccncc2)n1Cc1ccco1)Nc1ccccc1Cl	16	12	3	13	10	-17
Cc1cc(NC(=O)Nc2cccc([N+](=O)[O-])c2)no1	5	-7	-21	-56	-39	9
Cc1ccc2nc(CN(C)C(=O)[C@H]3O[C@@H](n4ccc(N)nc4=O)[C@H](O)[C@@H]3O)[nH]c2c1	-2	16	0	13	14	-26
CCOC(=O)N1CCN(C(=O)c2ccc(Cn3c(=S)[nH]c4cc(OCC)c(OCC)cc4c3=O)cc2)CC1	-1	37	58*	11	25	0
CCN(CC)S(=O)(=O)c1ccc(NC(=O)C2CC(=O)N(c3ccc4c(c3)OCCO4)C2)cc1 (centres undefined)	15	60*	7	-32	15	2
O=C(CCc1ccncc1)NC1CCCc2c1cnn2-c1ccc(F)cc1F (centres undefined)	1	18	1	4	14	6
Cc1ccc(NC(=O)c2ncn(CCCNCC3CCCO3)n2)cc1C (centres undefined)	-16	8	-11	6	-6	16
CN(C)S(=O)(=O)c1ccc(NC(=O)c2cc(-c3cccs3)nc3ccccc23)cc1	-16	33	88*	47	-1	5
COc1ccc(C(C(=O)NCC2CCCO2)N(Cc2ccco2)C(=O)c2snc(C(N)=O)c2N)cc1OC (centres undefined)	24	52*	-13	-1	14	-12
Cc1onc(-c2c(F)cccc2Cl)c1C(=O)Nc1cc2cc([N+](=O)[O-])ccc2oc1=O	-20	8	21	16	4	-3
[O-][N+](=C(c1ccccc1)c1ccccc1)c1ccccc1	11	1	4	25	20	4
CCCCn1nnnc1C(c1cccc2ccccc12)N1CCN(C/C=C/c2ccccc2)CC1 (centres undefined)	15	5	17	7	-8	-25
CC(C)(C)c1ccc(C(=O)Nc2cnccn2)cc1	22	61*	13	-44	-97	-37
CCCCNc1c(-c2ccc(OC)c(SC3CCCCC3)c2)nc2ccc(C)cn12	22	59*!	13	98*	-50	-6
